An excerpt weighted towards active compounds, which were near 4% of everything screened.
HIF-2a block: inhibitors of HIF-2a | inhibition, % at 18.8 µM | 786-0 RCC cells HIF-2a reporter, luciferase luminescence, overnight | AID 624352 | actives 0.72% (n = 360,000);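 active = inhibition of the luminescence signal of 40% or more relative to plate controls, in a single-dose primary screen at 18.75 µM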
Peg3 promoter: reduces Peg3 promoter-driven luciferase expression in HeLa | actives 1.7% (n = 360,000) | inhibition, % at 20 µM | HeLa PEG-Prom luciferase reporter, luminescence, overnight;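 active = inhibition of at least 50% at 20 µM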
CF NFkB inh: cystic fibrosis NF-kB activation inhibition. KKLEB NF-kB-GFP reporter, PAF-induced, GFP fluorescence overnight. inhibition, % at 5 µM. actives 0.86% (n = 360,000). AID 588850;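 active = at least 50% inhibition at 5 µM, scaled per plate between neutral and stimulator controls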;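 also: PAF is a Pseudomonas aeruginosa culture filtrate used as stimulus; plate controls were PAF-stimulated DMSO wells for no effect and unstimulated DMSO wells for full effect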
TROY NFkB inh: inhibitors of TROY-dependent NF-kB signaling; Q293 LMP1-TROYcd NF-kB luciferase reporter, 4 h; inhibition, % at 10 µM; actives 0.98% (n = 360,000); AID 1347056;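 active = compounds whose plate-normalised and pattern-corrected inhibition of the luciferase reporter signal at the single screening dose is 50% or more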
KKLEB cytotox: CF airway cell cytotoxicity counter-screen | KKLEB CF airway cells viability, ATPlite luminescence, overnight; stronger effect = lower value; cells stimulated with P. aeruginosa culture filtrate | activity change (cytotoxicity), % at 5 µM | actives 0.36% (n = 360,000) | AID 602141;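 active = corrected activity change at or below -50% at 5 µM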
TWEAK-Fn14 inh: blocks TWEAK-Fn14 interaction in a reporter cell assay; AID 1159606; inhibition, % at 10 µM; actives 2% (n = 360,000); TWEAK-stimulated Fn14 reporter cells, luciferase luminescence, 8 h; in the data active = inhibition above about 50%
CF NFkB inh conf: confirmation of cystic fibrosis induced NF-kB inhibitors | shares compounds with CF NFkB inh | KKLEB CF airway cells, PAF-induced NF-kB-GFP fluorescence, overnight | inhibition, % at 5 µM | actives 64% (n = 1,300) | AID 602472; in the data active = inhibition above about 40%;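 also: stimulus PAF is a Pseudomonas aeruginosa filtrate and not platelet activating factor; plate controls were DMSO wells with stimulus for no effect and unstimulated DMSO wells for full effect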
The depositor's hits bear a star; x = no result given.

SMILES | HIF-2a block | Peg3 promoter | CF NFkB inh | TROY NFkB inh | KKLEB cytotox | TWEAK-Fn14 inh | CF NFkB inh conf
CN(c1ncnc(N)c1[N+](=O)[O-])C1CCS(=O)(=O)C1 (stereo not given) | 7.9 | -2.8 | 51.1* | 25.1 | -13.5 | 49.6 | 60.6*
CC1(Cc2ccc(Cl)cc2)C(=O)Nc2ccc(-c3cccnc3)cc21 (stereo not given) | 15.9 | 23.1 | 79.3* | 53.4* | -29.7 | 83.6* | 91.1*
COc1ccc(CN(CCC(c2ccc(F)cc2)C2CCOC(C)(C)C2)C(=O)c2ccco2)cc1 (stereo not given) | 1.7 | 50.5* | 73.5* | 10.6 | -14.9 | 27.3 | 49.5*
Nc1ncnc(NC2CCS(=O)(=O)C2)c1[N+](=O)[O-] (stereo not given) | 10.9 | -24.6 | 52.0* | 18.5 | -5.8 | 20.4 | 35.1
COc1ccc(OC)c(C2CC(=O)c3c([nH]c(C(=O)OC(C)C)c3C)C2)c1 (stereo not given) | -37.5 | -29.6 | 61.0* | -18.1 | -12.4 | 49.8 | 86.3*
O=c1c(O)c(-c2ccccc2)oc2cc(O)cc(O)c12 | -97.2 | -203.5 | 59.6* | -17.9 | 6.4 | 55.4* | 62.0*
CC(C)NC(=O)C1(C)CN(S(C)(=O)=O)CC(=O)N1CCCN1CCOCC1 (stereo not given) | 18.1 | x | x | x | x | x | x
CC1(Cc2cccc(F)c2)C(=O)Nc2ccc(-c3cccnc3)cc21 (stereo not given) | 15.1 | 19.8 | 72.4* | 40.6 | 4.8 | 78.8* | 66.3*
O=Nc1c(O)n(Cc2c(Cl)cccc2Cl)c2ccccc12 | 25.1 | 39.1 | 56.3* | 41.8 | -24.3 | 31.3 | 66.7*
Fc1cccc(Cc2c(-c3ccco3)nc3ccc(Br)cn23)c1 | 14.3 | -2.3 | 52.0* | 3.6 | -11.2 | 45.3 | 11.2
FC(F)(F)c1ccccc1Cc1c(-c2ccco2)nc2ccc(Br)cn12 | 23.6 | 13.5 | 62.5* | 0.6 | -16.8 | 14.9 | 11.3
NC(=O)N/N=C/c1c(Sc2nnnn2-c2ccccc2)nc2ccccn2c1=O | 3.5 | 103.3* | 71.4* | -6.3 | -38.3 | 95.8* | 72.0*
C=C1C(=O)[C@]23C[C@H]1CC[C@H]2[C@]1(C)[C@@H](O)CC[C@@](C)(C(=O)O)[C@H]1C[C@@H]3O | 2.5 | -7.9 | 83.5* | 4.1 | 7.7 | 40.0 | 82.8*
Cc1nc2c(=O)n(C)c(=O)n(C)c2nc1Cl | 39.1 | 108.0* | 75.1* | 31.7 | 9.0 | 50.4* | -11.9
O=C(Nc1nc2ccc(F)cc2s1)C1CCN(S(=O)(=O)c2cc([N+](=O)[O-])ccc2Cl)CC1 | -209.1 | -36.3 | 78.8* | 34.0 | -16.7 | 84.3* | 72.3*
Cc1noc(C)c1NC(=O)N(C)C[C@H]1Oc2ccc(NC(=O)Nc3ccc4c(c3)OCO4)cc2C(=O)N([C@H](C)CO)C[C@@H]1C | 1.5 | -6.4 | 7.7 | -0.1 | 4.2 | 1.0 | x
COc1ccccc1NS(=O)(=O)c1cccc(-n2c(O)c(C=Nc3ccccc3C(=O)O)c3ccccc3c2=O)c1 | 26.7 | 33.9 | 85.6* | 38.4 | 15.0 | 43.5 | 92.8*
COc1ccccc1-c1noc(Cn2cc(S(=O)(=O)N3CCCC3)ccc2=O)n1 | 12.4 | 2.8 | -11.4 | 0.8 | -13.3 | -3.6 | x
c1ccc(-c2nc3nonc3nc2-c2ccccc2)cc1 | 25.4 | 8.8 | 72.2* | -6.0 | -16.8 | 19.9 | 65.7*
COc1cccc(CN2CCCC(C(=O)N3CCCCC3)C2)c1 (stereo not given) | 4.1 | 11.7 | -8.1 | 0.2 | -3.6 | 9.6 | x
CN1/C(=C\C(=O)C(F)F)C(C)(C)c2ccccc21 | 12.0 | 4.4 | 2.7 | 1.7 | -11.5 | 0.9 | x
CCCSc1nc(C)c2cc(C)cc(C)c2n1 | 8.6 | -9.3 | -1.5 | -7.5 | -0.2 | 12.7 | x
Cc1ccccc1NC(=O)c1nc(S(C)(=O)=O)ncc1Cl | -39.2 | 104.8* | 79.1* | 28.8 | -0.6 | 13.6 | 54.7*
Cc1cc(C)c2sc(NC(=O)C3CC3)nc2c1 | -134.3 | -113.3 | 12.1 | -32.1 | 6.5 | 25.1 | x
CCCCCCN(C(=O)CCCCCN1C(=O)NC(c2ccc([N+](=O)[O-])cc2)C(C(=O)OCc2ccccc2)=C1C)C(C(=O)NCCCC)C1CCCCC1 (stereo not given) | -7.2 | -10.7 | 6.3 | -2.7 | -13.0 | 11.7 | x
SMILES | HIF-2a block | Peg3 promoter | CF NFkB inh | TROY NFkB inh | KKLEB cytotox | TWEAK-Fn14 inh | CF NFkB inh conf
COc1ccc(N(C(=O)Cc2cccs2)C(C(=O)NC2CCCC2)c2ccncc2)cc1 (stereo not given) | -10.6 | -4.4 | 3.1 | -49.5 | -3.3 | 14.0 | x
CN1C(=O)C2C3c4ccccc4C(c4ccccc43)[C@@H]2C1=O (stereo not given in full) | 21.4 | 7.2 | -7.5 | 13.2 | 6.2 | 2.7 | x
FC(F)Sc1ccc(NC(=S)NCc2ccccc2)cc1 | -113.6 | -47.4 | -6.3 | 37.5 | -3.8 | 19.3 | x
CC1=C(C(=O)N(C(C)C)C(C)C)CC(CC(=O)NC2CCCC2)C(=O)N1Cc1ccc(F)cc1 (stereo not given) | 8.1 | 0.0 | -18.0 | 6.7 | 10.7 | 0.6 | x
COc1ccc(Cl)cc1NS(=O)(=O)c1cccc(C(=O)NCC(c2ccco2)N(C)C)c1 (stereo not given) | 8.9 | 8.8 | -15.7 | -0.2 | -0.2 | 0.6 | x
COC(=O)c1ccc2nc(-c3ccco3)c(Cc3ccccc3)n2c1 | -17.4 | -35.5 | 53.9* | -10.9 | -8.5 | 34.3 | 10.0
C[C@@H]1CN([C@@H](C)CO)C(=O)c2cc(NS(C)(=O)=O)ccc2O[C@@H]1CN(C)S(=O)(=O)c1ccccc1 | -21.0 | -15.8 | -20.1 | -8.8 | -0.3 | 10.5 | x
NC1(C(=O)O)CSSC1 | -122.1 | 82.2* | 61.8* | -0.2 | 2.7 | 13.5 | 57.2*
CC1CC1C(=O)OCC(=O)NNC(=O)c1ccc([N+](=O)[O-])cc1 (stereo not given) | 3.6 | 12.0 | -12.9 | -13.3 | -3.9 | 8.7 | x
Cc1oc(=O)c(NC(=O)c2ccccc2)cc1C(N)=O | 3.7 | 2.5 | 5.0 | 1.4 | -2.8 | -19.2 | x
Cc1cc(C)c(S(=O)(=O)Nc2ccc(O)cc2)c(C)c1 | 21.1 | 18.3 | -5.7 | 1.7 | 4.9 | 6.1 | x
CC(=O)Nc1nc(C)c(-c2csc(Nc3cccc(C(C)=O)c3)n2)s1 | -10.4 | 48.6 | 80.8* | -14.7 | -44.1 | 22.6 | 81.8*
O=C(Nc1ccc(S(=O)(=O)Nc2nccs2)cc1)c1cccc(N2C(=O)c3ccccc3C2=O)c1 | 3.7 | -11.9 | -4.6 | -2.7 | -3.5 | 8.2 | x
COc1ccc(-c2cnc(N)nc2-c2ccc(OC)cc2O)cc1 | 30.6 | 13.4 | 56.0* | 21.5 | -13.1 | 46.3 | 51.3*
CCOC(=O)C1(C)CCN1C(=O)c1ccc(F)c(Cl)c1 (stereo not given) | 2.0 | -2.3 | -17.0 | -5.6 | -0.9 | -5.3 | x
CC(=O)c1ccc(Sc2nnnn2-c2ccccc2)c([N+](=O)[O-])c1 | 12.6 | 38.2 | 76.3* | 37.4 | -32.0 | 97.7* | 28.4
CC(C)(C)c1cc(N2CCOCC2)n2ncc(-c3ccccc3)c2n1 | 4.4 | 10.2 | 25.9 | 18.0 | -6.6 | 5.2 | x
COc1ccc(-c2cn[nH]c2-c2ccc(O)cc2O)cc1 | 18.9 | 11.3 | 70.3* | 45.5 | 8.3 | 73.8* | 93.9*
CC1Cc2cc(S(=O)(=O)N3CCC(C(=O)NCc4ccco4)CC3)ccc2N1C(=O)C1CCC1 (stereo not given) | 15.2 | 33.9 | -1.4 | 8.8 | -4.8 | -2.0 | x

Compound activity as filed in PubChem.
